The text below walks through data of publication PMC7819943, “Rice protein-binding microarrays: a tool to detect cis-acting elements near promoter regions in rice”.

Whole data set: some 68,000 sequences, median “fluorescence intensity (a.u.)” near 9,100, cut for the highest 2% near 16,000. The list comes from a sample in which the highest values are over-represented; it also holds similar and randomly drawn sequences.

For the test, the target named is OsWRKY34 (Oryza sativa, UniProt Q0JBA9 1-250). The experiment in a line: protein-binding microarray (RPBM); PBS, 2% BSA, 51.3 ng/ul salmon testes DNA, 50 uM zinc acetate, 200 nM TF, 25 C, 1 h; high values mean tight binding. The following applies: protein: recombinant; tags: N-terminal polyhistidine and DsRed monomer fusion (pET32a); label: CyDye5-dUTP incorporated in the synthesized complementary strand; 3' TTTTT single-stranded linker to array surface; dsDNA, one strand shown. In short, it runs like this: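 Using Ni–NTA, transcription factors fused N-terminally to polyhistidine and DsRed were purified after expression in E. coli BL21-CodonPlus. These were incubated at 200 nM with a blocked, double-stranded custom Agilent array for 1 h at 25 °C in a buffer containing 50 µM zinc acetate, and the array was washed. The binding signal is per-feature fluorescence intensity (arbitrary units) on an Axon 4000B scanner.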
Sequence of OsWRKY34 (Q0JBA9 entry or part of it): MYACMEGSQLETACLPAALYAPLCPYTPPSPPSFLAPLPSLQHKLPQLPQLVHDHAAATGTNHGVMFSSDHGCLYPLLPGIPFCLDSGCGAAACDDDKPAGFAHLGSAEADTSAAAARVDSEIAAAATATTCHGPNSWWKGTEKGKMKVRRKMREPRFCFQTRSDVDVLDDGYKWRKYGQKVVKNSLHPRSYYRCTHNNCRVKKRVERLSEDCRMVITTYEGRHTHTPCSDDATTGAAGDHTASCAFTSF
“AAAAAATACTATCTATGTACCCCTCCGTTTCTTTTTATTTCGGAGTCACCTAGTGCAG”: the binding signal is 8890 fluorescence intensity (a.u.). The figure for “GTATGGTACAGCACATTTCTCTGTTCAAGTGTTCATTATGCGGAGTCACCTAGTGCAG” is 8610 fluorescence intensity (a.u.); for “GTTTCCATTTATCTGTTCGCAGTCAGTTCCAAGAAGTACCCGGAGTCACCTAGTGCAG” it is 8340 fluorescence intensity (a.u.). In the case of “GGGAAATTGGGTAATTAATTAATTATGTGAAAGGGGTGGGCGGAGTCACCTAGTGCAG”, the binding signal was 12800 fluorescence intensity (a.u.). Under “TCATGGATTATCTCTTTAATGTATAACGCCGTTGACTTTTCGGAGTCACCTAGTGCAG” stands 14300 fluorescence intensity (a.u.); under “ATGACATACTAATAGATGATACTATTGACTTTTTTTCTATCGGAGTCACCTAGTGCAG”, 9980 fluorescence intensity (a.u.).

In the case of “GTATGACGCCGTTGACTTTTCGATCAACGTTTGACTATTTCGGAGTCACCTAGTGCAG”, the binding signal is 25300 fluorescence intensity (a.u.). With “TTGGTTGATTTTGATTGCTTTGCTCCTTTTCTGACTTGCTCGGAGTCACCTAGTGCAG”, the binding signal is 9410 fluorescence intensity (a.u.). The figure for “ATCCGCAGACCAAGTCAACACTGCTACGTGAACACCACATCGGAGTCACCTAGTGCAG” is 9850 fluorescence intensity (a.u.); for “GCTAGGTCAACTTTGCTCTCAGCTCTCGCTCCCGATGCCACGGAGTCACCTAGTGCAG” it is 9760 fluorescence intensity (a.u.); for “TGTTCGGTGGGCGAGGAGAGGAGTGGGTGGGAGTGGACTGCGGAGTCACCTAGTGCAG” it is 8780 fluorescence intensity (a.u.). Under “ATACACATGCACATTTAGTTCCTCCCGGTAAGTTCGTCGTCGGAGTCACCTAGTGCAG” stands 8260 fluorescence intensity (a.u.); under “TTTTCGTGTTCGGGTTTGGGTTTGAGTGCCGCATCTGCAACGGAGTCACCTAGTGCAG”, 21500 fluorescence intensity (a.u.).

In the case of “ATCCTCTTGTTTCGTACAGGTCACTTAAATAGTTATAAAACGGAGTCACCTAGTGCAG”, the binding signal was 8300 fluorescence intensity (a.u.). The figure for “ACGGTTGTGTATTTCATAGTAGGGTGTAAATGTACGCTGACGGAGTCACCTAGTGCAG” is 8030 fluorescence intensity (a.u.); for “ATGTTTTTCTTTTCTTTCTTCTTTTTTTTGTTTTTGACCTCGGAGTCACCTAGTGCAG” it is 11900 fluorescence intensity (a.u.). On to “CTCATGTTTGACCATTCGTCTTATTTAAAAACTTTTGTGACGGAGTCACCTAGTGCAG”, for which the binding signal is 8180 fluorescence intensity (a.u.).

Take “TGGGTGGTGTTGGTTTTGCATGGTAGACGCGGGGTCCGATCGGAGTCACCTAGTGCAG”: the binding signal was 18400 fluorescence intensity (a.u.).

As for “TTCCGGCCCGCGTTCTTTTTGAAGTCCAGTTTACGTCCTTCGGAGTCACCTAGTGCAG”, the binding signal is 10800 fluorescence intensity (a.u.). Under “ATACACACTTCAGTCACTCGGTAGGCCACTCCGTACGGCACGGAGTCACCTAGTGCAG” stands 8510 fluorescence intensity (a.u.); under “AATCCATAATTAGTAAATATTTACTGTAGCACCATATTGTCGGAGTCACCTAGTGCAG”, 9810 fluorescence intensity (a.u.).

On to “ATCTTGGGAAGGCCGTTACTCACTCTAGACTTTACTCCTCCGGAGTCACCTAGTGCAG”, for which the binding signal was 8270 fluorescence intensity (a.u.). Under “CACCCTCGTTTCCACCCGCGCCCGCGCGCCGCGCGCCACTCGGAGTCACCTAGTGCAG” stands 10800 fluorescence intensity (a.u.).

As to “ACATCAACACACCATCACTCGCACAAAACACACTAATAAACGGAGTCACCTAGTGCAG”, the binding signal was 8440 fluorescence intensity (a.u.).

“TATATCTATATGCCATATCATCTGTCTATCCTTTGTAAAGCGGAGTCACCTAGTGCAG”: the binding signal was 8740 fluorescence intensity (a.u.). The figure for “ACCACCGCCGCGGCGGCGTCGCCCACGCCGTGCCGCCCCGCGGAGTCACCTAGTGCAG” is 8160 fluorescence intensity (a.u.); for “CTCCATTTAACAGATGACGTCGTTGACTTTTTCTTACATGCGGAGTCACCTAGTGCAG” it is 26900 fluorescence intensity (a.u.); for “TTTTCTCTCCTGTTTTGGGAGGGTTTTCCACGTTAAATCTCGGAGTCACCTAGTGCAG” it is 8230 fluorescence intensity (a.u.). The figure for “GATGCGGGTGAGGTGCCGCGCTGTGGGGAGAGAGGGTGGGCGGAGTCACCTAGTGCAG” is 8560 fluorescence intensity (a.u.); for “AGGAGGTGGTGGGTGGTGGTGGCTGCGGCTTGGCGCGATGCGGAGTCACCTAGTGCAG” it is 9400 fluorescence intensity (a.u.). The figure for “GGGTTTGGGTTTTTAGGTTTGGGGAGTTGGGCTGTGTTTACGGAGTCACCTAGTGCAG” is 22100 fluorescence intensity (a.u.). Turning to “TTGGTGCTGTTGGTGCGTGGGTGGTGGTATAATTTTCTTTCGGAGTCACCTAGTGCAG”, the binding signal was 11900 fluorescence intensity (a.u.). Under “TCCATGCCATCTGCTGAACAGACCCATGCATCCTTCAACTCGGAGTCACCTAGTGCAG” stands 8920 fluorescence intensity (a.u.); under “TGTTCTGTGAGAATAGTTTCGTCCGTCTTGTTTTCTCCTGCGGAGTCACCTAGTGCAG”, 8470 fluorescence intensity (a.u.). Turning to “CCTCGACCGTCCCCAACCGACGACCCCGTGGTCACGCTCCCGGAGTCACCTAGTGCAG”, the binding signal is 10900 fluorescence intensity (a.u.). Under “CTGTATGGCCACCGTCGCAGCTCGTCCTACACGTTTCTCACGGAGTCACCTAGTGCAG” stands 10600 fluorescence intensity (a.u.).

With “GAGGAGAGCAGAACAGAACAAGAGGAGGAGAACAAAAAAACGGAGTCACCTAGTGCAG”, the binding signal is 8230 fluorescence intensity (a.u.).

Consider “GATACCGTTGACTTTTTAGCACATATTTGACCGTTCGTCTCGGAGTCACCTAGTGCAG”, for which the binding signal is 39400 fluorescence intensity (a.u.). The figure for “GGCACGCTACTACTCCTACTATATGATAAAAAAACACTACCGGAGTCACCTAGTGCAG” is 8150 fluorescence intensity (a.u.); for “CGTACTATAATTTTGTCATTCCTGTTGAAATTTTATAATTCGGAGTCACCTAGTGCAG” it is 9340 fluorescence intensity (a.u.); for “CAAACGTTGGAAAAAAGTCAACGGCGTCATATATTTTAATCGGAGTCACCTAGTGCAG” it is 15800 fluorescence intensity (a.u.). Take “GTGTCTTGTGCGTTTGCTCTCTCGCGAACCATTCCACAGACGGAGTCACCTAGTGCAG”: the binding signal is 8380 fluorescence intensity (a.u.).
